Seven sequences from the supplement of paper PMC6555819 can be followed below.

Holding throughout (assay): PBM binding z-score (relative to random genomic background probes); higher = stronger binding; sequences stand for … in GC…GCGATTGACAGCGTAGAATGAAGG
Test [1] deals with FXR:RXRa (NR concentration 270 nM, RXRa partner concentration 90 nM). Put shortly: (§1)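 Binding z-scores take random background probes as their reference. They come from custom Agilent 4×180K protein-binding microarrays incubated 1 h with ligand-free nuclear receptor dimers, with antibodies against each partner (one per run) detecting binding. Scanned fluorescence was regression-normalized.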

Test [2] relates to LXRa:RXRa (NR concentration 270 nM, RXRa partner concentration 90 nM). In a few lines: as §1
In test [3] the test system is LXRa homodimer (NR concentration 270 nM). Put shortly:
as §1

Test [4] concerns LXRb:RXRa (NR concentration 270 nM, RXRa partner concentration 90 nM). Put shortly: as §1
For test [5], the system named is LXRb homodimer (NR concentration 270 nM). Put shortly: as §1
Test [6] has as its system PPARa:RXRa (NR concentration 270 nM, RXRa partner concentration 90 nM). Put shortly: as §1
Test [7] deals with PPARg:RXRa (NR concentration 180 nM, RXRa partner concentration 90 nM). Put shortly: as §1
Test [8] deals with PPARg:RXRa 270nM:90nM, anti-RXR (NR concentration 270 nM, RXRa partner concentration 90 nM). In a few lines: as §1
For test [9], the system named is PPARg:RXRa 30nM:10nM, anti-RXR (NR concentration 30 nM, RXRa partner concentration 10 nM). In a few lines: as §1
Test [10] has as its system PPARg:RXRa 90nM:30nM, anti-RXR (NR concentration 90 nM, RXRa partner concentration 30 nM). In a few lines: as §1
The subject of test [11] is PPARg:RXRa DBDmut IVT, anti-RXR (DBD mutation: RXRa K156A/R161A, NR concentration 270 nM, RXRa partner concentration 90 nM). In a few lines: as §1
Test [12] relates to PPARg:RXRa IVT, anti-PPARg (NR concentration 270 nM, RXRa partner concentration 90 nM). In a few lines: as §1
For test [13], the system named is PPARg DBDmut:RXRa IVT, anti-PPARg (DBD mutation: PPARg1 K132A/R137A, NR concentration 270 nM, RXRa partner concentration 90 nM). Put shortly:
as §1

The subject of test [14] is PPARg DBDmut IVT, anti-PPARg (DBD mutation: PPARg1 K132A/R137A, NR concentration 270 nM). Put shortly:
as §1

Test [15] concerns PPARg homodimer (NR concentration 180 nM). Put shortly: as §1
Test [16] concerns PXR:RXRa (NR concentration 270 nM, RXRa partner concentration 90 nM). In a few lines: as §1
Test [17] deals with PXR homodimer (NR concentration 270 nM). In a few lines: as §1
The subject of test [18] is RARa:RXR (NR concentration 270 nM, RXRa partner concentration 90 nM). Put shortly:
as §1

The subject of test [19] is RARa homodimer (NR concentration 270 nM). Put shortly:
as §1

In test [20] the test system is RARb:RXRa (NR concentration 270 nM, RXRa partner concentration 90 nM). In a few lines:
as §1

Regarding AATACAGGGTCACTAGGCCACAGTAGGTACGAAT, the PBM binding z-score in test [1] is 6.38; in test [2], 4.76; in [3] it was 1.17; in test [4], 4.02; in test [5] it was 1.04; in test [6], 6.17. Moreover, the PBM binding z-score came out at 8.82 in test [7]; 7.43 in [8]; 4.24 in test [9]; 6.72 in test [10]; 4.65 in test [11]; 6.73 in test [12]. The PBM binding z-score worked out at 4.31 in test [13]; 2.11 in test [14]; 3.96 in test [15]; 3.36 in test [16]; 0.57 in test [17]; 4.14 in [18]. Further, the PBM binding z-score amounted to 1.37 in [19] and 4.27 in [20].

Consider CAGCCTAGGTCAGGGCCAGTATTGGAGGAACGTT, for which the PBM binding z-score in test [1] is 1.65; in test [2], 0.996; in [3], -0.403; in test [4] it was 0.567; in [5], -1.11; in [6], 2.03. The PBM binding z-score in [7] is 0.396; in test [8], 0.87; in [9], -0.497; in test [10], 0.402; in test [11], 1.37; in [12], 1.29. Also, the PBM binding z-score in test [13] is -1.49; in test [14], -1.57; in test [15] it was 0.568; in test [16] it was 0.0346; in test [17], -0.593; in test [18], 1.02. The figures for the PBM binding z-score in test [19] and in [20] were -0.698 and 3.35, respectively.

For the sequence CGAACTAGGTCATCCAGGACAGAGAATACATTGA, the PBM binding z-score in [1] came out at 4.18; in test [2], 2.74; in test [3], 0.462; in test [4], 2.08; in test [5], 0.0984; in test [6], 4.79. Further, the PBM binding z-score came out at 7.72 in [7]; 6.45 in [8]; 3.83 in [9]; 5.81 in test [10]; 8.15 in test [11]; 8.34 in [12]. Also, the PBM binding z-score in test [13] was 2.22; in [14], 1.68; in test [15], 1.64; in test [16], 1.97; in test [17], 1.05; in [18] it was 2.45. Further, the PBM binding z-score in test [19] was 0.545; in [20], 3.79.

Turning to CTACCAAGGTGAACAAGCTCGTTGATTACTATTC, the PBM binding z-score in [1] was 0.329; in test [2] it was 0.121; in test [3], -0.188; in test [4], 0.479; in test [5], -0.421; in test [6], 0.984. The PBM binding z-score in test [7] is 0.332; in test [8], 0.345; in test [9], -0.0799; in [10], 0.167; in [11] it was 2.56; in test [12] it was 2.23. Moreover, the PBM binding z-score in test [13] was 0.852; in test [14], 0.253; in test [15], 0.000283; in [16], -0.0454; in test [17], -0.0254; in [18], 0.251. For the same sequence, the PBM binding z-score was found to be 0.281 in [19] and 1.41 in test [20].

Regarding TAGCCTAGGTCATCGGGCCAGTATAGTACGCATC, the PBM binding z-score is 4.52 in [1]; 3.33 in [2]; 0.51 in test [3]; 2.29 in test [4]; 0.0366 in [5]; 3.91 in test [6]. For the same sequence, the PBM binding z-score turned out to be 3.13 in test [7]; 3.04 in test [8]; 0.482 in test [9]; 2.16 in [10]; 1.44 in test [11]; 3.19 in test [12]. Besides, the PBM binding z-score is 0.181 in [13]; -0.303 in test [14]; 1.03 in test [15]; 1.81 in [16]; -0.265 in test [17]; 2.58 in test [18]. The PBM binding z-score in test [19] was -0.0244; in [20] it was 3.9.

In the case of ACTCGGAGGACAAAGGTCAGAGATACGCCAGTGA, the PBM binding z-score in [1] is 4.21; in test [2], 4.08; in [3], 1.83; in test [4], 3.54; in [5] it was 0.52; in test [6], 4.69. Besides, the PBM binding z-score in test [7] is 7.66; in [8] it was 6.85; in test [9], 6.73; in [10], 7.24; in [11] it was 0.715; in [12], 3.35. Also, the PBM binding z-score in test [13] is 0.221; in test [14], -0.524; in test [15], 4.07; in test [16], 4.02; in test [17] it was 0.592; in test [18], 5.15. The PBM binding z-score amounted to 1.44 in test [19] and 4.56 in test [20].

As for CCGACTGGGGCAAAGTTACCATAACGCACAGCCA, the PBM binding z-score was -0.19 in [1]; -0.516 in test [2]; -0.498 in [3]; -0.362 in [4]; -0.945 in test [5]; 1.6 in [6]. Also, the PBM binding z-score came to 4.27 in [7]; 5 in test [8]; 3.18 in test [9]; 4.86 in [10]; 3.71 in [11]; 3.42 in [12]. The PBM binding z-score in test [13] was -0.241; in [14], -0.589; in test [15], 0.229; in [16], -0.542; in [17] it was -0.263; in test [18], -0.168. For the same sequence, the PBM binding z-score was -0.168 in [19] and 0.462 in [20].
